This note sets out measurements from the OligoGym collection.
Note: reference of the scale not given here.

The first assay has as its target CYP2E1. The assay is described as follows: pooled miR-30 sensor sort-seq; sequence = guide strand. The conditions noted are these: shRNA.
Regarding TATTCTTCAATTCCAACTGGAA, the sensor-assay potency score (higher = more potent) is -0.685. Same read-out and setting: the result for TTGATGGTGCTCCTTCACCCTT reads -1.19; that for TGTCCTTCCAGGTAGGTCCATT, -0.826. For TTCATGGAGCTTCTCTTCGATC, the sensor-assay potency score (higher = more potent) is -1.27. Still for that read-out and setting: the result for TTATTGTAAAGCTGGAGCCAGG reads -1.09; that for TACAGCGTGAACACCGGCCCGA, -0.641. Still for that read-out and setting: the result for ATGTAGGGCATCTCTTGCCTAT reads -1.01. Same read-out and setting: the same measure for TTGGTTGTCATACAAAACAGAG: -1.2; for ATCATTGTAGTCAAAATGCTTG: -1.07; for TAAACTTTTCTGGATCAGGAAA: -1.37. TAGAAACTTCTCATCATTGTAG displayed a sensor-assay potency score (higher = more potent) of 1.11. Same read-out and setting: the same measure for TAGTCACTGTACTTGAACTTTC: -0.787.

Sequence TAAACAAATACATCAGCCTTAG came in with a sensor-assay potency score (higher = more potent) of -0.917. The sequence TTTTTTATGACTTTTCTGTGGC yielded a sensor-assay potency score (higher = more potent) of 0.343. Same read-out and setting: the same measure for TTGTAGTCAAAATGCTTGCGGA: -0.87. The same measure, in the same setting: the result for TCACTGTACTTGAACTTTCCAT reads -0.768; that for TTGGGGATGAGGTATCCTCTGA, -0.671. The same measure, in the same setting: the result for AAGTAGTGTAGAAAGCTGGGAA reads 0.682.

A further assay addresses CYP4A11. Described as above. The conditions noted are these: shRNA.
AAAGGGTCAAACACCTCTGGGT: the sensor-assay potency score (higher = more potent) was -0.324. In turn, TAGATGGTGTCATTCTGGTGAA returned a sensor-assay potency score (higher = more potent) of -0.837. On the same count and under the same terms, the result for TTTCTGAATCCGTTGTAGCTCC reads -0.368. Same read-out and setting: the same measure for TGTGCAGGTAGAGCTGAACTGC: -1.37. Take TAGCTCCTGGTCCTGTTGGAGC: the sensor-assay potency score (higher = more potent) is -1.31. On to TTTGAGCAGCCACTGCCTGTGC, for which the sensor-assay potency score (higher = more potent) is -0.428. The same measure, in the same setting: the result for AACACAAGTCGTGCAATGGGGA reads -1.18.

Another assay concerns the target CYP4A22. The assay is described as above. The conditions noted are these: shRNA.
AAACATGAACGTGTCCACCTCA gave a sensor-assay potency score (higher = more potent) of -0.12.

For the sequence TAGAGGATCCAGGAGATCCCAC, the sensor-assay potency score (higher = more potent) was -1.33.

In turn, TATGCAGGTAGAGCTGAGCTGC gave a sensor-assay potency score (higher = more potent) of -1.03. Still for that read-out and setting: the result for TTGGGTTGTGGTGAAGGCCATA reads -1. Still for that read-out and setting: the same measure for TAGCTCCTGGTCGTGTTGGAAC: -1.63; for TTCATGGCAAATTGTTTCCCGA: -0.959.

For TTTCAACACAAGTCGTGCCATG, the sensor-assay potency score (higher = more potent) is -0.809. Same read-out and setting: the result for TTGGGAATGTCTTCACCCGTTC reads -0.893; that for TCAGTTGGATCACTTGGTCTGT, -0.279; that for TTGTAGCTCCTGGTCGTGTTGG, -0.703. Same read-out and setting: the result for TGGTCGTGTTGGAACTCCTGGA reads -0.8. As for TTTGGATTTCAACACAAGTCGT, the sensor-assay potency score (higher = more potent) is -1.17. Still for that read-out and setting: the result for AACACAAGTCGTGCCATGGGGA reads -0.895; that for TTGGTCTGTGTGCTGATGGGCC, -0.327; that for TGTCTGACAAGATGCTCCCATT, -1.67.
